Measurements reported in publication PMC5540273 (PLoS ONE, 2017).

How the values were obtained:
Conditions in all cases: concentration: 1 μM, replicates: in singlicate; n = 1
[1] = test system: T1, SNARK
T1 construct: gene NUAK2

[2] = test system: SNRK
[3] = test system: SRC
[4] = test system: SRMS
[5] = test system: SRPK1
[6] = test system: SRPK2
[7] = test system: SRPK3
[8] = test system: STK16
[9] = test system: STK33
[10] = test system: STK35
[11] = test system: STK36
[12] = test system: STK39
[13] = test system: SYK
[14] = test system: SgK110
[15] = test system: T2, TAK1
T2 construct: gene MAP3K7

[16] = test system: TAOK1
[17] = test system: TAOK2
[18] = test system: TAOK3
[19] = test system: TBK1
[20] = test system: TEC
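Also: KINOMEscan kinase panel screen.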

| Structure (SMILES) | %Inh [1] [%] | %Inh [2] [%] | %Inh [3] [%] | %Inh [4] [%] | %Inh [5] [%] | %Inh [6] [%] | %Inh [7] [%] | %Inh [8] [%] | %Inh [9] [%] | %Inh [10] [%] | %Inh [11] [%] | %Inh [12] [%] | %Inh [13] [%] | %Inh [14] [%] | %Inh [15] [%] | %Inh [16] [%] | %Inh [17] [%] | %Inh [18] [%] | %Inh [19] [%] | %Inh [20] [%] |
| --- | --- | --- | --- | --- | --- | --- | --- | --- | --- | --- | --- | --- | --- | --- | --- | --- | --- | --- | --- | --- |
| Fc1cc(Cl)ccc1Nc1ccnc2cc(-c3ccc(CN4CCSCC4)o3)ccc12 [GW560106] | 0 | 0 | 99 | 21 | 42 | 23 | 0 | 0 | 20 | 20 | 0 | 4 | 51 | 0 | 0 | 0 | 0 | 0 | 6 | 0 |
| COc1cccc(C2=C(Nc3cccc(O)c3)C(=O)NC2=O)c1 [SB-390771] | 0 | 0 | 0 | 0 | 2 | 0 | 13 | 100 | 0 | 0 | 0 | 8 | 22 | 18 | 100 | 10 | 36 | 9 | 30 | 7 |
| CC(=O)Nc1cn2nc(Oc3cccc(NC(=O)c4cccc(C(F)(F)F)c4)c3)ccc2n1 | 0 | 0 | 99.9 | 11 | 0 | 22 | 9 | 10 | 3 | 1 | 0 | 15 | 14 | 0 | 21 | 0 | 34 | 0 | 57 | 18 |
| CS(=O)(=O)c1cccc(CNc2nc(Nc3ccc4c(c3)CCC(=O)N4)ncc2C(F)(F)F)c1 | 81 | 0 | 0 | 0 | 72 | 0 | 3 | 93.2 | 0 | 0 | 0 | 0 | 75 | 0 | 68 | 0 | 21 | 0 | 89 | 0 |
| Cc1ccc(NC(=O)c2ccnc(N3CCCCC3)c2)cc1-c1ccc(C(=O)NCC2CC2)cc1 [GW775610] | 0 | 0 | 0 | 0 | 0 | 0 | 14 | 0 | 0 | 0 | 0 | 15 | 0 | 0 | 0 | 0 | 0 | 0 | 0 | 0 |
| CN(c1ccc(NC(=O)N2CCN(CCCN3CCOCC3)CC2)cc1)c1ccnc(Nc2ccc(CS(C)(=O)=O)cc2)n1.Cl [GW830899] | 0 | 0 | 10 | 0 | 56 | 9 | 46 | 74 | 0 | 88 | 5 | 0 | 15 | 0 | 0 | 0 | 0 | 0 | 53 | 0 |
| Cc1cc(-c2ccnc(Nc3cccc(C#N)c3)n2)cc(C)c1O [GSK1440913] | 27 | 0 | 7 | 0 | 78 | 54 | 92.2 | 90.4 | 32 | 25 | 38 | 8 | 83 | 0 | 54 | 77 | 22 | 42 | 35 | 19 |
| NCCC(NC(=O)c1cc(Br)c(-c2ccnc3[nH]ccc23)s1)c1ccccc1.O=C(O)C(F)(F)F.O=C(O)C(F)(F)F (centres unmarked) [GSK1307810] | 90.2 | 0 | 0 | 0 | 81 | 36 | 83 | 63 | 90 | 20 | 0 | 5 | 18 | 70 | 51 | 48 | 10 | 0 | 5 | 0 |
| CSc1ccc(NC2=C(c3ccc(Cl)cc3)C(=O)NC2=O)cc1 [SB-317658] | 12 | 0 | 17 | 3 | 0 | 7 | 9 | 24 | 0 | 0 | 15 | 0 | 3 | 0 | 39 | 18 | 0 | 0 | 0 | 0 |
| COC(=O)Nc1nc2cc(Oc3ccc(NC(=O)Nc4cccc(SC)c4)cc3)ccc2[nH]1.Cl [GW697999] | 7 | 0 | 61 | 0 | 38 | 17 | 0 | 3 | 0 | 0 | 8 | 0 | 23 | 0 | 36 | 0 | 0 | 0 | 0 | 5 |
